We go through 22 molecules from PubChem BioAssay (NCATS).

The structures appear in SMILES notation. Inconclusive results are not listed. Activity calls are given as the source filed them. The call rests on the fitted dose curve; in most records, active means well fitted inhibition curve with a large enough effect; inconclusive means small, poorly fitted or top-dose-only effect; inactive means flat fitted curve, though single readings scatter.
On the % scale 0 is the no-effect control and ±100 the full control effect.

Sequence of Calcium and integrin-binding protein 1 (Homo sapiens) (Q99828 whole entry, looked up): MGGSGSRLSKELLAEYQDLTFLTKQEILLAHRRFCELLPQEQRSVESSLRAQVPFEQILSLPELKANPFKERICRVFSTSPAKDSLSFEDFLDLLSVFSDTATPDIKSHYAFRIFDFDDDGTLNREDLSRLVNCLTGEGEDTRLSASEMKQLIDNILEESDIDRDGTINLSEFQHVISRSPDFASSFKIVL

For the test, the target named is Calcium and integrin-binding protein 1 (Homo sapiens) (UniProt Q99828). Description: Primary qHTS for Identification of Calcium Integrin Binding Protein 1 (CIB1) Competitor (AID 1508620).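 Further: GST tagged CIB1 binding a fluorescein labelled alphaIIb integrin peptide tracer; top concentration of the series differs between compounds.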 As to conditions: CIB1-GST / FITC-alphaIIb peptide fluorescence polarization; series mostly up to 114 µM; activity change, negative = inhibition: at the top concentration. The procedure, abridged:
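Fluorescence polarization competition: CIB1-GST (1 uM final) preincubated with compound 15 min at room temperature, then FITC-labeled alphaIIb peptide (100 nM final) added for another 15 min. Polarization read at Ex 480/Em 540.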
Turning to `O=C(OCC#CCSc1nnc(-c2ccccc2)o1)c1ccc(F)cc1`, the “activity change, negative = inhibition” value was 4.65% (inactive).

As to `Cc1ccc(-n2cnc3cc(C(=O)N4CCCCC4)ccc32)cc1`, the “activity change, negative = inhibition” value is 2.51% (inactive).

`Cc1cc2c(s1)c1cnn(Cc3cc(F)ccc3C)c(=O)c1n2C`: the “activity change, negative = inhibition” value was -0.189% (inactive).

For `Oc1cc(Nc2ccncc2)cc2cccnc12`, the “activity change, negative = inhibition” value was -17.6% (inactive).

In the case of `O=C(Cc1ccc(Cl)c(Cl)c1)Nc1ccc([S+](=O)([O-])Nc2ncn[nH]2)cc1`, the “activity change, negative = inhibition” value was -10.3% (inactive).

For `COc1ccc(C2Nc3ccccc3C(=O)N2Cc2cccc(-c3ccccc3)c2)cc1COc1ccc(NC(C)=O)cc1` (configuration not stated), the “activity change, negative = inhibition” value was 4.1% (inactive).

On to `COc1ccc2ncnc(NCc3cccs3)c2c1-c1ccc2c(c1)OCO2`, for which the “activity change, negative = inhibition” value is -4.45% (inactive).

As to `COc1ccc(-c2ccc(=O)n(CC(=O)NCCc3ccccc3)n2)cc1`, the “activity change, negative = inhibition” value is -4.14% (inactive).

For `COc1ccc(C2c3c(nc(Cc4ccccc4)[nH]c3=O)Oc3ccc4ccccc4c32)cc1OC` (configuration not stated), the “activity change, negative = inhibition” value was 1.52% (inactive).

As for `O=C(O)c1ccc(O)c2ncc(-c3ccc(N4CCOCC4)cc3)cc12`, the “activity change, negative = inhibition” value is -15.3% (inactive).

Turning to `CN(CC(=O)Nc1ccc(N2CCOCC2)cc1)Cc1ccccc1O`, the “activity change, negative = inhibition” value was -16% (inactive).

In the case of `CCOc1ccccc1-c1nnc2n1N=C(c1c(OC)cccc1OC)CS2`, the “activity change, negative = inhibition” value is 5.07% (inactive).

With `CC(=O)Nc1sc2c(c1-c1cccs1)CCNC2`, the “activity change, negative = inhibition” value is 7.78% (inactive).

As for `O=C(c1ccccc1)N1CCN(c2nc(-c3ccc(Br)cc3)cs2)CC1`, the “activity change, negative = inhibition” value was 3.47% (inactive).

As for `Cc1ccnc(NC(=S)N2CCN(c3ccc(O)cc3)CC2)c1`, the “activity change, negative = inhibition” value is -25.3% (inactive).

In the case of `Cc1ccc(CC(=O)Nc2nc(-c3ccc4c(c3)CCN4C(=O)c3ccccc3C)c(C)s2)cc1C`, the “activity change, negative = inhibition” value was 10.7% (inactive).

In the case of `C=Cc1nc(Nc2cc(F)cc(F)c2)nc(NC2CCCC2)n1`, the “activity change, negative = inhibition” value was 9.06% (inactive).

For `COc1cccc(Cn2ncc3c4sc(Br)cc4n(C)c3c2=O)c1`, the “activity change, negative = inhibition” value was 0.546% (inactive).

In the case of `CC(C)(C)OC(=O)N1CCN(c2ccc(NCc3ccc(-c4ccc(C#N)cc4)nc3)cc2)CC1`, the “activity change, negative = inhibition” value is 0.0168% (inactive).

Turning to `CCOC(=O)C1CCN(c2ccc(NCc3ccc(-c4ccc(C#N)cc4)o3)cc2)CC1`, the “activity change, negative = inhibition” value was -6.55% (inactive).

Turning to `C[C@@H](NC(c1ccc(F)cc1)c1ccc2cccnc2c1O)c1ccccc1` (some centres not stated), the Potency result is “inactive”.

As for `O=S1(=O)N=C(Sc2cc(C(F)(F)F)cc(C(F)(F)F)c2)c2ccccc21`, the “activity change, negative = inhibition” value is -13.3% (inactive).
